Bioassay records as filed in PubChem.
This is a sample that favours compounds with a hit; in the whole collection about 0.87% have one here.
Candida biofilm: kills Candida albicans biofilms; C. albicans biofilm + clotrimazole, Alamar Blue; inhibition, % at 6 µM; actives 0.14% (n = 85,000);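 active means inhibition above 20%; inactive means inhibition below 20%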;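 further: preformed 24 hr biofilms exposed to compound for 48 hr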
sEH inh: blocks human soluble epoxide hydrolase activity. P34913. recombinant human sEH enzymatic activity assay. inhibition, % at 2 µM. actives 0.34% (n = 91,000); in the data active means inhibition above about 80%
Target sequence (P34913 whole entry, looked up): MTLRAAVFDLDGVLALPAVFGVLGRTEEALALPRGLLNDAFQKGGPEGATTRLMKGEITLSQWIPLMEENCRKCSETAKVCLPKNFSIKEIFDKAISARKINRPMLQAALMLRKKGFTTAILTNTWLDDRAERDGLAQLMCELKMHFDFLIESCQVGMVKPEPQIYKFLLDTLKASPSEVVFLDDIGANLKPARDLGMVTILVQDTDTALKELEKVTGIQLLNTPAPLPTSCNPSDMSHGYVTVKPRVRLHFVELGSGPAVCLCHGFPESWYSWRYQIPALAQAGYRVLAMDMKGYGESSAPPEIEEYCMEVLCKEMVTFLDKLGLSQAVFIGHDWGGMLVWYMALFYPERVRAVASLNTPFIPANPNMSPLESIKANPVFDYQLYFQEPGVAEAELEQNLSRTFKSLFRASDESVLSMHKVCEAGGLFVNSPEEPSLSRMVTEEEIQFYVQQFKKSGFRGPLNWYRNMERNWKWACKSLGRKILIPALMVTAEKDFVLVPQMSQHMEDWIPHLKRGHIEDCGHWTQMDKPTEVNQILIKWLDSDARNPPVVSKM
sEH act: increases human soluble epoxide hydrolase activity; purified human sEH enzymatic activity, activator screen; actives 0.04% (n = 91,000); P34913; activation, % at 2 µM; in the data active means activation above about 37%
MRP resist rev: reverses drug resistance mediated by MRP; H69AR cells + 2 uM doxorubicin, CellTiter-Glo, 72 h; differential viability (reversal), % at 10 µM; AID 602; actives 0.04% (n = 85,000);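 active means viability drop by adding the cancer drug above about 55%, with treated viability meeting a 40% cutoff, limit read from the data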;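 further: larger differential means the compound sensitizes cells more to doxorubicin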
MRP1 act: activators of MRP-1 | H69AR cells + doxorubicin, viability rescue, CellTiter-Glo | viability increase, % at 10 µM | actives 0.61% (n = 140,000) | AID 799;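 active means viability gain under doxorubicin at or above a set limit, the compound median plus 3 SD, cut at about 4.7% in these data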;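 further: MRP-1 overexpressing cells given doxorubicin 25 µM after compound pretreatment; 18-22 h compound pretreatment then 72 h with doxorubicin before readout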
A number is an active result.

Results for Cc1nc2c(ccc3nc(NC(=O)Cc4cccc5ccccc45)sc32)s1 ?
MRP1 act: inactive

How did Cc1cc(C(=O)Nc2nnc(C(F)(F)F)s2)no1 do in these assays?
Candida biofilm: inactive; sEH inh: inactive; sEH act: inactive; MRP resist rev: inactive; MRP1 act: 5.5

Results for CCCCOc1cccc(/C=N/NC(=O)c2csc(C)c2C)c1 ?
sEH inh: 82; sEH act: inactive; MRP1 act: inactive

Results for O=C(Nc1ccc(Cl)cc1)C1CCCN(S(=O)(=O)c2cnc[nH]2)C1 (stereo not given) ?
Candida biofilm: inactive; MRP resist rev: inactive; MRP1 act: 4.9

What do the screens show for `Cc1[nH]n(-c2nc(-c3cccc([N+](=O)[O-])c3)cs2)c(=O)c1C`?
MRP1 act: inactive

Results for C=CC[C@@H]1C=C[C@H](O/N=C/c2ccc(C(=O)N3[C@H](c4ccc(C)cc4)[C@@H](C)CC[C@H]3C(=O)OC)cc2)[C@@H](CO)O1 ?
MRP1 act: inactive

What do the screens show for `COc1ccc(NC(=O)N2CCC(c3nc(-c4cccs4)no3)CC2)cc1`?
Candida biofilm: inactive; sEH inh: 90; sEH act: inactive; MRP resist rev: inactive; MRP1 act: inactive

What do the screens show for `CCOC(=O)c1sc(Nc2nc3c(OC)cccc3s2)cc1C`?
MRP1 act: inactive

Results for CCCn1c(C)cc(/C=C(\C#N)C(=O)OCC(=O)Nc2ccc(OC)c(Cl)c2)c1C ?
MRP1 act: 9.4

What do the screens show for `CCOC(=O)c1c(CSC(=N)N)n(-c2ccc(C)cc2)c2cc(Br)c(OC(C)=O)cc12`?
sEH inh: inactive; sEH act: inactive; MRP1 act: 9.5

What do the screens show for `C=CCOC(=O)C1=C(C)N=C2SCCC(=O)N2C1c1cccs1` (stereo not given)?
Candida biofilm: inactive; sEH inh: inactive; sEH act: inactive; MRP resist rev: inactive; MRP1 act: inactive

What do the screens show for `O=C1NC(=O)C2(COC(c3ccccc3Cl)OC2)S1` (stereo not given)?
MRP1 act: 7.2

Results for CCOc1ccc(/C=N/NC(=O)c2csc(C)c2C)c(OCC)c1 ?
MRP1 act: inactive

Results for COC1(OC)C(=N/O)/C(=N\O)CCC1O (stereo not given) ?
Candida biofilm: inactive; sEH inh: inactive; sEH act: inactive; MRP resist rev: inactive; MRP1 act: 11

What do the screens show for `Cc1ccc(/C=N/Nc2ncc(Cl)cc2Cl)s1`?
Candida biofilm: inactive; sEH inh: inactive; sEH act: inactive; MRP resist rev: inactive; MRP1 act: inactive

What do the screens show for `Brc1ccc(OCCOCCOc2cccc3cccnc23)cc1`?
sEH inh: inactive; sEH act: 58

What do the screens show for `COCCCNC(=O)c1ccc2c(=O)n(Cc3ccc4c(c3)OCO4)c(=S)[nH]c2c1`?
Candida biofilm: inactive; sEH inh: inactive; sEH act: inactive; MRP resist rev: inactive; MRP1 act: inactive

How did Cc1cc(NC(=O)CSc2nc(-c3ccccc3)c(C#N)c(=O)[nH]2)no1 do in these assays?
Candida biofilm: inactive; sEH inh: inactive; sEH act: inactive; MRP resist rev: inactive; MRP1 act: 9.1

How did Cc1[nH]n(-c2ccccc2)c(=S)c1C=Nc1cccc([N+](=O)[O-])c1 do in these assays?
sEH inh: inactive; sEH act: inactive; MRP1 act: inactive

How did O=C(Nc1nnc(C(F)(F)F)s1)C1COc2ccccc2O1 (stereo not given) do in these assays?
Candida biofilm: inactive; sEH inh: inactive; sEH act: inactive; MRP resist rev: inactive; MRP1 act: 5.3

What do the screens show for `O=C(c1ccco1)N1CCN(c2nc(C3CC3)nc3c2nnn3Cc2ccccc2Cl)CC1`?
Candida biofilm: inactive; sEH inh: inactive; sEH act: inactive; MRP resist rev: inactive; MRP1 act: 7.0

What do the screens show for `CCN(CC)S(=O)(=O)c1cccc(NC(=O)CCSc2ccc(Cl)cc2)c1`?
MRP1 act: 5.5

How did Cc1cccc(C(=O)NNC(=O)c2ccccc2)c1 do in these assays?
MRP1 act: inactive

What do the screens show for `O=C(NCCC1=CCCCC1)C1CCN(C(=O)Nc2ccccc2)CC1`?
Candida biofilm: inactive; sEH inh: inactive; sEH act: inactive; MRP resist rev: inactive; MRP1 act: inactive

Results for COc1cc(NC(=O)CN2CC(c3ccccc3)CC2=O)cc(OC)c1 (stereo not given) ?
Candida biofilm: 20; MRP resist rev: inactive; MRP1 act: inactive

Results for Cc1ccc(S(=O)(=O)NC(=O)c2cc(C)n(-c3cc(S(=O)(=O)N4CCOCC4)ccc3N3CCCC3)c2C)cc1 ?
sEH inh: inactive; sEH act: inactive; MRP1 act: 5.0

What do the screens show for `Cn1nc(C(=O)NC(C)(C)C)c2ccccc21`?
MRP1 act: inactive

What do the screens show for `CC1CC(C)CN(C(=O)c2ccc3c(=O)n(Cc4ccc5c(c4)OCO5)c(=S)[nH]c3c2)C1` (stereo not given)?
Candida biofilm: inactive; sEH inh: 85; sEH act: inactive; MRP resist rev: inactive; MRP1 act: inactive

What do the screens show for `O=C(CN1C(=O)C2C3c4ccccc4C(c4ccccc43)C2C1=O)Nc1ccccc1C(=O)O` (stereo not given)?
MRP1 act: inactive
